Some test systems named below: HCT-15 colon; HT29 colon; SNB-75 CNS; SNB-19 CNS; U251 CNS; PC-3 prostate; SK-MEL-5 melanoma; UACC-62 melanoma; LOX IMVI melanoma; SK-MEL-28 melanoma.
What all share (experiment): NCI-60 one-dose screen, 48 h (100 = growth as untreated, 0 = no growth, -100 = all killed)
What all share (conditions): 10 µM

The panel holds about 83,000 compounds, 20% with a hit somewhere; the sample as a whole holds those more often.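 Growth was measured after 48 h exposure to one concentration of compound in 96-well plates. Values under 10 count as active.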 Unmarked numbers belong to inactive results. Calls of active or inactive are those of the source.

Take `CN(C)c1ccc(/C=N/NC(=O)c2cccc3ccccc23)c(Cl)c1`: the growth with HCT-15 colon is 27.9%; in the experiment with HT29 colon it was 12.9%; in the experiment on SNB-75 CNS, 20.3%; in the experiment on SNB-19 CNS, 52.6%; in the experiment with U251 CNS, 23.9%; in the experiment on PC-3 prostate, 20.3%. Moreover, the growth in the experiment with SK-MEL-5 melanoma was 24.3%; in the experiment with UACC-62 melanoma, 46.4%; in the experiment on LOX IMVI melanoma, 37.9%; in the experiment on SK-MEL-28 melanoma it was 42%.

As for `O=S(=O)(O)c1ccc(Cl)cc1`, the growth in the experiment with HCT-15 colon was 100%; with HT29 colon, 93.6%; with SNB-75 CNS, 100%; in the experiment on SNB-19 CNS it was 102%; in the experiment on U251 CNS, 101%; in the experiment on PC-3 prostate, 96.5%. Besides, the growth with SK-MEL-5 melanoma is 98.3%; in the experiment with UACC-62 melanoma, 99.8%; with LOX IMVI melanoma, 96.3%; with SK-MEL-28 melanoma it was 113%.

For the compound `COc1ccc(C(=O)CC(CC(=O)c2ccc(OC)cc2)c2c(C)nn(-c3ccccc3)c2Cl)cc1`, the growth in the experiment on HCT-15 colon was 100%; in the experiment with HT29 colon it was 87%; in the experiment with SNB-75 CNS it was 91.3%; in the experiment on SNB-19 CNS, 93.3%; in the experiment with U251 CNS, 102%; in the experiment on PC-3 prostate, 85.6%. Further, the growth was 90.2% in the experiment on SK-MEL-5 melanoma, 88.3% in the experiment on UACC-62 melanoma, 83.3% in the experiment with LOX IMVI melanoma and 105% with SK-MEL-28 melanoma.

Take `Cc1cc(CCNC=O)c(C)c2c1sc1ccccc12`: the growth was 90.2% in the experiment with HCT-15 colon; 97.1% in the experiment on HT29 colon; 81.9% in the experiment with SNB-75 CNS; 85.1% in the experiment with SNB-19 CNS; 92% in the experiment on U251 CNS; 84.7% in the experiment with PC-3 prostate. In addition, the growth with SK-MEL-5 melanoma is 78.8%; with UACC-62 melanoma it was 79.1%; with LOX IMVI melanoma, 98.4%; with SK-MEL-28 melanoma, 89.9%.

On to `C=CCSC(CC)(CC)C(=O)NC`, for which the growth with HCT-15 colon was 101%; in the experiment with HT29 colon, 87%; in the experiment with SNB-75 CNS, 89.5%; in the experiment with SNB-19 CNS, 102%; in the experiment on U251 CNS it was 101%; with PC-3 prostate it was 101%. The growth was 103% with SK-MEL-5 melanoma, 103% with UACC-62 melanoma, 100% in the experiment on LOX IMVI melanoma and 110% with SK-MEL-28 melanoma.

Take `O=[N+]([O-])c1cc(Cl)cc(Cl)c1O`: the growth with HCT-15 colon was 101%; in the experiment on HT29 colon, 97.7%; with SNB-75 CNS it was 90.8%; in the experiment on SNB-19 CNS it was 103%; in the experiment with U251 CNS, 104%; in the experiment on PC-3 prostate it was 103%. Further, the growth with SK-MEL-5 melanoma is 101%; in the experiment with UACC-62 melanoma, 103%; in the experiment with LOX IMVI melanoma, 92.6%; in the experiment on SK-MEL-28 melanoma, 102%.

Consider `CN(C)CCCOc1ccc(OCCCN(C)C)c2c1C(=O)c1ccccc1C2=O`, for which the growth in the experiment with HCT-15 colon was 91.5%; in the experiment on HT29 colon it was -20.6% (active); in the experiment with SNB-75 CNS it was -20.6% (active); with SNB-19 CNS it was 7.81% (active); in the experiment on U251 CNS, 5.27% (active); with PC-3 prostate it was 11%. In addition, the growth with SK-MEL-5 melanoma was 10.5%; in the experiment on UACC-62 melanoma, -46.4% (active); with LOX IMVI melanoma, -13.2% (active); in the experiment on SK-MEL-28 melanoma it was -4.67% (active).

In the case of `C=CCN(CC=C)C(=O)[C@H](CC)[C@@H]1CC[C@@H](C)[C@@H]([C@H](C)[C@@H](O)[C@@H](C)C(=O)[C@H](CC)C2O[C@]3(C=C[C@@H](O)[C@]4(CC[C@@](C)([C@H]5CC[C@](O)(CC)[C@H](C)O5)O4)O3)[C@H](C)C[C@@H]2C)O1` (stereo not given in full), the growth in the experiment on HCT-15 colon was 4.64% (active); in the experiment on HT29 colon, 9.13% (active); in the experiment with SNB-75 CNS, -7.45% (active); with SNB-19 CNS, 14.2%; in the experiment with U251 CNS, 18.9%; in the experiment on PC-3 prostate it was 2.56% (active). The growth is -85.2% (active) in the experiment with SK-MEL-5 melanoma, 14.3% in the experiment with UACC-62 melanoma, 17% with LOX IMVI melanoma and 33.9% in the experiment with SK-MEL-28 melanoma.

As for `COc1cccc2ccc(CC(O)(c3ccccc3)c3ccccc3)nc12`, the growth with HCT-15 colon was 54.7%; with HT29 colon, 91.8%; in the experiment on SNB-75 CNS, 74.6%; in the experiment on SNB-19 CNS it was 96.6%; in the experiment on U251 CNS it was 97%; in the experiment on PC-3 prostate, 79%. Moreover, the growth with SK-MEL-5 melanoma was 87%; in the experiment with UACC-62 melanoma it was 86.2%; in the experiment on LOX IMVI melanoma, 92.4%; in the experiment on SK-MEL-28 melanoma, 106%.

`CC(C)(C)c1ccc(S(=O)(=O)Oc2ccc(NC(=O)C3CCCCC3)cc2)cc1`: the growth in the experiment on HCT-15 colon is 36.8%; with HT29 colon, 44.9%; with SNB-75 CNS, 80.1%; in the experiment on SNB-19 CNS it was 49.2%; with U251 CNS, 43.9%; with PC-3 prostate it was 22.3%. In addition, the growth in the experiment with SK-MEL-5 melanoma was 26.3%; with UACC-62 melanoma, 31.1%; with LOX IMVI melanoma, 48.7%; in the experiment with SK-MEL-28 melanoma it was 66.8%.

`CC(C1=C(CN(C(=O)Cc2cn(-c3ccccc3)nc2-c2ccc(Cl)cc2)C(C)C)Cc2ccccc21)c1ccccn1` (stereo not given): the growth in the experiment with HCT-15 colon is 54.2%; with HT29 colon it was 32.9%; with SNB-75 CNS, 80.7%; with SNB-19 CNS, 76.9%; with U251 CNS, 67.6%; in the experiment with PC-3 prostate, 41.7%. Besides, the growth with SK-MEL-5 melanoma was 46.1%; with UACC-62 melanoma it was 63.6%; in the experiment with LOX IMVI melanoma it was 69.2%; in the experiment on SK-MEL-28 melanoma, 91.9%.

Turning to `CN(C)c1nc(N)c2nccnc2n1`, the growth was 120% with HCT-15 colon; 110% in the experiment on HT29 colon; 84.8% with SNB-75 CNS; 104% with SNB-19 CNS; 112% in the experiment on U251 CNS; 104% in the experiment on PC-3 prostate. The growth in the experiment with SK-MEL-5 melanoma is 107%; in the experiment with UACC-62 melanoma, 98%; in the experiment with LOX IMVI melanoma, 95.1%; in the experiment with SK-MEL-28 melanoma it was 118%.

Turning to `CNC(=O)c1cc(Oc2ccc3c(c2)sc2nc(-c4ccc(NC(=O)Nc5ccc(Cl)c(C(F)(F)F)c5)cc4)cn23)ccn1`, the growth was 71.4% in the experiment with HCT-15 colon; 67.2% in the experiment with HT29 colon; 66.6% with SNB-75 CNS; 85.7% in the experiment with SNB-19 CNS; 61.9% in the experiment on U251 CNS; 64% in the experiment with PC-3 prostate. In addition, the growth in the experiment on SK-MEL-5 melanoma is 86.6%; in the experiment with UACC-62 melanoma it was 88%; in the experiment with LOX IMVI melanoma, 76.1%; with SK-MEL-28 melanoma it was 88.4%.
